Screen size: about 410,000 compounds; about 6,400 (1.6%) were called active. Not shown: some 20% with an inconclusive outcome. Only a selection was taken, and actives are over-represented in it overall. A number with no mark means an inactive call. The call rests on the fitted dose curve; in most records, active means well fitted inhibition curve with a large enough effect; inconclusive means small, poorly fitted or top-dose-only effect; inactive means no such curve, though single readings can be large or run the other way.
On the % scale 0 is the no-effect control and ±100 the full control effect; potency means the concentration at half of the fitted maximal effect.

In the experiment the target is Glucagon-like peptide 1 receptor (Homo sapiens) (UniProt P43220). Description: qHTS of GLP-1 Receptor Inverse Agonists (Inhibition Mode). Further: nearly all actives have a fitted effect of over 55% in size. The following applies: HEK293 GLP-1R CRE-luciferase, luminescence, 24 h, GLP-1R form is constitutively active; series mostly up to 38.3 µM; activity change, negative = inhibition: at the top concentration. In short, it runs like this: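 GLP-1R inverse agonism mode: basal reporter luminescence in engineered HEK293 cells measured after one day of compound exposure at 37 deg C, with a 12 min room-temperature detection step.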
Glucagon-like peptide 1 receptor (Homo sapiens), sequence (P43220 whole entry, looked up): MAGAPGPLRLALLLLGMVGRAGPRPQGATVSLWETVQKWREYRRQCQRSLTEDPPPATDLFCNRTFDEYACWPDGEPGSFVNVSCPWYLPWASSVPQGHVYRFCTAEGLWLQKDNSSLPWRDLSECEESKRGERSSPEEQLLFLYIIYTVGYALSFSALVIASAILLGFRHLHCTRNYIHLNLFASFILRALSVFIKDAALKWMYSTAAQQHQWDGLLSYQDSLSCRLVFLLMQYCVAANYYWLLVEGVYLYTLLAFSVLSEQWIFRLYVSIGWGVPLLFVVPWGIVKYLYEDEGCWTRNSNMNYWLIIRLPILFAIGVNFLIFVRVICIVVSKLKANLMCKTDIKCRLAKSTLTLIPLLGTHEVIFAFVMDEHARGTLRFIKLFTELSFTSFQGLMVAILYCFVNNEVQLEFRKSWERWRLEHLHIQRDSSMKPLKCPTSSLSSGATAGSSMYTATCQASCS
(In general: Quantitative high-throughput screening tests each substance at several concentrations.)
For the molecule `c1cc(-c2ccc3[nH]ccc3c2)n2ccnc2c1`, the “activity change, negative = inhibition” value is 13.9%. As for `Cc1noc(C)c1CSCC(=O)Nc1nc2ccc(Oc3ccccc3)cc2s1`, the Potency was 7.94 µM (active). Turning to `CC(=O)N1CCC(C(=O)OCc2ccc(Cl)cc2)(c2ccccc2)CC1`, the Potency was 10 µM (active).

As for `CCNC(=O)CCc1nc(-c2ccc(C)cc2)no1`, the “activity change, negative = inhibition” value was 5.28%. `O=CNc1cc(-c2ccc(C(=O)N3CCOCC3)cc2)cn2c(-c3ccc(F)cc3)cnc12`: the “activity change, negative = inhibition” value is -5.23%. Still for that read-out and setting: the value for `Cc1ccc(CNC(=O)CSc2c3c(nc4cc(Cl)ccc24)CCCC3)cc1` was -7.55%. On to `CCN(CC)S(=O)(=O)c1ccc(-c2cn3ccc(C)cc3n2)cc1`, for which the “activity change, negative = inhibition” value is 15.4%.

Turning to `CNc1cncc(-c2cccc(C(=O)N3CCOCC3)c2)n1`, the “activity change, negative = inhibition” value is 2.33%.

As for `CCc1ccc(C(=O)NNC(=O)C2CCN(c3ncnc4sc(C)c(C)c34)CC2)cc1`, the Potency is 10 µM (active). Take `O=S(=O)(c1cccc(C(F)(F)F)c1)N1CCN(c2cnccn2)CC1`: the “activity change, negative = inhibition” value is -8.51%. Turning to `COc1ccc(C/C(N)=N/OC(=O)c2ccco2)cc1OC`, the “activity change, negative = inhibition” value was 47.5%.

Turning to `Cc1ccc2c(c1)N(C(=O)Nc1ccc(Br)cc1F)CCO2`, the “activity change, negative = inhibition” value was 3.59%. With `Cc1sc2ncnc(SCC(=O)NC3CCS(=O)(=O)C3)c2c1C` (stereo unspecified), the “activity change, negative = inhibition” value was -8.39%. As to `COc1ccc(Cl)cc1NC(=O)CN(C)C(=O)c1ccc2n[nH]nc2c1`, the “activity change, negative = inhibition” value was 1.58%. On the same count and under the same terms, under `Cc1ccc(-c2nc3c(Cl)cc(C(F)(F)F)cn3c2Cc2cccc(Cl)c2)cc1` stands 8.32%.

`CCCCn1nnnc1C1(C)CCC(=O)N1Cc1ccc(OC)c(OC)c1` (stereo unspecified): the “activity change, negative = inhibition” value was 11.4%. In the case of `COc1ccc(C2CC(=O)NC(=O)C2)cc1`, the “activity change, negative = inhibition” value is 13.7%. The same measure, in the same setting: the value for `O=C1CCNCCN1[C@H](CO)Cc1ccccc1` was 11.1%. Same read-out and setting: under `C[C@H](CO)N1C[C@H](C)[C@@H](CN(C)Cc2ccc3c(c2)OCO3)OCc2cnnn2CCCC1=O` stands 12.5%; under `C[C@@H]1CN([C@H](C)CO)C(=O)CCCn2cc(nn2)CO[C@H]1CN(C)S(=O)(=O)c1ccc(Oc2ccccc2)nc1`, 3.37%; under `COc1ccc(CC(N)c2csc(NC(=O)NC(c3ccccc3)c3ccccc3)n2)cc1` (stereo unspecified), -7.52%. On the same count and under the same terms, under `CCOC(=O)c1cc2sccc2n1Cc1ccc(C#N)cc1` stands 0%.

On to `COc1ccc(C2OC(CCc3ccccc3)Cc3[nH]c(=S)[nH]c(=O)c32)cc1` (stereo unspecified), for which the Potency is 10 µM (active). Regarding `CCCCOc1ccc(CSC(=N)N)cc1[N+](=O)[O-]`, the “activity change, negative = inhibition” value was 0%.

For `COC(=O)C[C@@H]1C=C[C@@H](NC(=O)c2ccc3c(c2)OCO3)[C@@H](CO)O1`, the “activity change, negative = inhibition” value is 22.2%.

On to `Cc1[nH]c2ccccc2c1C(=O)c1cc([C@H](NC(=O)OC(C)(C)C)C(C)C)sc1N`, for which the Potency was 10 µM (active). Consider `O=C(N=C1SC2CS(=O)(=O)CC2N1Cc1ccccc1)c1ccccc1` (stereo unspecified), for which the “activity change, negative = inhibition” value was 0.0638%. For `COc1ccc(-c2ccc3c(c2)C2CC3CCN2CCC#N)cc1` (stereo unspecified), the “activity change, negative = inhibition” value is -11.5%. On the same count and under the same terms, under `Cc1cc(-n2nc(C)cc2C)n2nc(C)c(-c3ccccc3)c2n1` stands -10.6%; under `COc1ccc(CCNC(=O)C(=O)NCC2CCCN2S(=O)(=O)c2cccs2)cc1OC` (stereo unspecified), 12.1%. `CCOC(=O)c1cnn2c(SC)ncnc12`: the “activity change, negative = inhibition” value is 14.2%. For `O=C(NCc1ccccc1)C1c2ccccc2OCC(=O)N1C1CC1` (stereo unspecified), the “activity change, negative = inhibition” value was 17.3%. On to `COc1ccccc1NC(=S)NC(=O)C(C)C`, for which the “activity change, negative = inhibition” value is 0%. On the same count and under the same terms, under `NCCCCC(C(=O)O)N(C(=O)OCc1ccccc1)C(=O)OCc1ccccc1` (stereo unspecified) stands 28.4%; under `Cc1ccc(OCCOc2cccc(/C=N/NC(N)=O)c2)cc1`, 58.1%; under `Cc1ccc(C(=O)NNC(=O)CSc2nnc3ccccn23)cc1`, -23.9%. Still for that read-out and setting: the value for `CC1=C(C(=O)N2CCOCC2)CC(CC(=O)NCCN2CCOCC2)C(=O)N1CCC1=CCCCC1` (stereo unspecified) was 3.72%; that for `CCOC(=O)/C(=N\Nc1ccccc1Cl)N(C)C1CCS(=O)(=O)C1` (stereo unspecified) was -27.7%; that for `Cc1ccc([C@H]2N[C@]3(CCCN(Cc4ccccc4)C3=O)[C@H]3C(=O)N(Cc4ccccc4)C(=O)[C@@H]23)cc1` was -28.2%. Turning to `C[C@]12c3[nH]c4ccc(Cl)cc4c3CCN1C(=O)[C@@H](CC(=O)NCCCn1ccnc1)C[C@@H]2C(=O)N1CCOCC1`, the “activity change, negative = inhibition” value was 2.69%. Same read-out and setting: under `O=c1cc(Cn2nnc(-c3ccc(Cl)cc3)n2)nc2sccn12` stands 0%.

As for `Cc1ccccc1NC(=O)CNc1ccccc1N1CCCCC1`, the Potency was 7.94 µM (active). As for `CCN1CCN(CCCCOc2ccccc2F)CC1`, the “activity change, negative = inhibition” value is 0.199%. Still for that read-out and setting: the value for `COc1cc(OC)c(C(=O)OCC(=O)N2CC(=O)Nc3ccccc32)cc1OC` was 19.5%; that for `O=C1NC(Cc2ccccc2)c2nc3ccc(Br)cc3c(=O)n2-c2cc3ccccc3cc21` (stereo unspecified) was 16.1%; that for `c1ccc(Cc2c(-c3ccco3)nc3c4ccccc4ccn23)cc1` was -57%.

In the case of `Cc1ccc(Oc2nc(-c3ccccn3)nc3ccccc23)cc1`, the Potency is 5.01 µM (active). Turning to `CCOc1ccc(NC(=O)CSc2c3c(nc4ccccc24)CCCC3)cc1`, the “activity change, negative = inhibition” value is 0.368%. As for `C[C@H]1CN([C@@H](C)CO)C(=O)CCCn2cc(nn2)CO[C@@H]1CN(C)C(=O)Nc1ccccc1`, the “activity change, negative = inhibition” value is 9.62%. The same measure, in the same setting: under `O=C(OCc1cn([C@@H]2C[C@H](c3ccc(Cl)cc3)N(Cc3cccs3)C[C@H]2O)nn1)c1ccccc1` stands 18%. Regarding `CCc1oc(-c2ccc(OC)cc2)c(C(=O)OCCCCCO)c1C(C)OCCO` (stereo unspecified), the “activity change, negative = inhibition” value is 6.05%. The same measure, in the same setting: under `CC(C)Cn1cc(-c2cncc3nccn23)cn1` stands 12.6%. In the case of `O=C(NCc1ccccc1Cl)c1csc([C@@H]2O[C@H](CO)[C@@H](O)[C@H]2O)n1`, the “activity change, negative = inhibition” value was -16.2%. Take `Cc1ccc(C(=O)N/C(=C/c2ccc(-c3cccc([N+](=O)[O-])c3)o2)C(=O)NCCCN(C)C)cc1`: the Potency is 10 µM (active). Consider `Cc1onc(-c2ccccc2Cl)c1C(=O)NCCn1ccc2ccccc21`, for which the Potency is 6.31 µM (active). In the case of `C[C@@H]1C(c2ccc(F)cc2)=NN(c2ccc(Br)cc2)[C@H]1C(=O)N1CCOC1=O`, the Potency was 10 µM (active). Consider `COc1ccc(OC)c(C(=O)NC2CCCc3c2cnn3-c2cc(C)cc(C)c2)c1` (stereo unspecified), for which the Potency is 10 µM (active).

As for `COc1cccc(N2CCN(CC(=O)Nc3ccnn3C3CCCC3)CC2)c1`, the “activity change, negative = inhibition” value was -24.6%. On to `OCC1OC(n2cnc3c(N4CCCC4)ncnc32)C(O)C1O` (stereo unspecified), for which the “activity change, negative = inhibition” value was 3.56%. Take `COCOCCn1cc(CN2CCS(=O)(=O)N(Cc3ccc(-c4cccc(N(C)C)c4)cc3)C(CC(C)C)C2=O)nn1` (stereo unspecified): the “activity change, negative = inhibition” value was 3.48%. As for `CCCCCOc1ccc(CSC2=NCCN2)cc1[N+](=O)[O-]`, the Potency was 3.98 µM (active). Consider `O=C1NC[C@H](CCCCN2C[C@H](Cc3ccccc3)N(Cc3ccccc3)C(=O)C2=O)N(CCc2ccc(O)cc2)C1=O`, for which the “activity change, negative = inhibition” value was 8.51%. As to `CCc1ccccc1NC(=O)NCCN1CCCCC1`, the “activity change, negative = inhibition” value is 11.2%.

For `CC(C)(C)c1ccc(C(=O)NNC(=O)Cc2ccccc2)cc1`, the “activity change, negative = inhibition” value is -24.5%.

Consider `Cc1ccc(S(=O)(=O)N(CC(=O)Nc2cccnc2)c2ccc(Br)cc2)cc1`, for which the Potency was 11.2 µM (active).

For `c1ccc2c(CNn3cnnc3)cccc2c1`, the “activity change, negative = inhibition” value is 30.1%.
